# Inconclusive results are not listed. Calls of active or inactive are those of the source. Unless noted, calls come from the whole dose curve; as a rule, active = well fitted curve in the direction sought with a large enough effect; inconclusive = small, poorly fitted or top-dose-only effect, or another doubt; inactive = no such curve, though single readings can be large; an effect the other way counts as inactive or inconclusive.
# Experiments:
# [1] = molecular target: Lysosomal acid glucosylceramidase (Homo sapiens) (UniProt P04062); test: Glucocerebrosidase-p2 (AID 348; in the data active = potency below about 10 µM; note: potency is the fitted concentration of half-maximal effect); settings: purified GBA, blue fluorogenic substrate, 40 min
# Chain of Lysosomal acid glucosylceramidase (Homo sapiens) (P04062 whole entry, looked up): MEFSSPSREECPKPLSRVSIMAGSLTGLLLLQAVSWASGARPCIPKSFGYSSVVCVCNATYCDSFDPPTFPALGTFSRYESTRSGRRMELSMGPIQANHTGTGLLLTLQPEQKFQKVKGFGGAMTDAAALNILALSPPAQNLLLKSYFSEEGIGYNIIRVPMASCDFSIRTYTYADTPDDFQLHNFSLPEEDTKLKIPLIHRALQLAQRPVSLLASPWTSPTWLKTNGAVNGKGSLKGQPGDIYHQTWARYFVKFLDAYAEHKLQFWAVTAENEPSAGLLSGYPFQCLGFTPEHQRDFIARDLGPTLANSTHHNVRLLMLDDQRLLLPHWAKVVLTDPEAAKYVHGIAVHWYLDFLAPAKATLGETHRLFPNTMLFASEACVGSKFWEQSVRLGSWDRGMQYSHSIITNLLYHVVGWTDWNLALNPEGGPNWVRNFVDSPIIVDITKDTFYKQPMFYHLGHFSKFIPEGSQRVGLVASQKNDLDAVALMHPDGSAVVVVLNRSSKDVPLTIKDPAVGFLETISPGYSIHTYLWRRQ
# In short: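 Compounds titrated from 0.6 nM upwards against 0.2 nM enzyme in pH 5.9 citric acid/KH2PO4, taurocholate, tween-20; blue fluorogenic substrate 80 uM, 40 min room temperature, stopped and read Ex 365/Em 440 for AC50.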
# [2] = AP1 Signaling Pathway (AID 357; active = well fitted curve in either direction with a large enough effect, not every such curve was filed as active; note: % is set by controls: 0 for no effect and ±100 for the full control effect); settings: ME-180 AP-1-bla reporter, EGF-induced, beta-lactamase ratio, 5 h; at 7.69 µM (top of the series) unless noted
# In short: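 AP-1-bla ME-180 cells with beta-lactamase reporter under AP-1 response element, stimulated with EC50 EGF; compounds titrated, 5 hours at 37 degrees Celsius. CCF4 read at 460/530 nm ratio; positive and negative modulators judged by AC50.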
# [3] = NFAT Signaling Pathway (AID 444; active = well fitted curve in either direction with a large enough effect, not every such curve was filed as active;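 note: carbachol stimulus at about its EC50 of 1 µM final; % is set by controls: 0 for no effect and ±100 for the full control effect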); settings: Jurkat NFAT-bla M1, carbachol, beta-lactamase ratio, 5 h; at 7.69 µM (top of the series) unless noted
# In short: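 Jurkat cells carrying an NFAT-driven β-lactamase reporter and co-transfected muscarinic M1 receptor were treated with compound plus carbachol (1 uM final, an EC50 level) for 5 h at 37 °C. CCF4 loading followed for 1 h at RT; 460/530 nm ratio gave %activity.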
# [4] = Stat Signaling Pathway (AID 446; active = well fitted curve in either direction with a large enough effect, not every such curve was filed as active;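 note: ME-180 cervical cancer cells given 40 pM IL-6 alongside compound; SIE-controlled beta-lactamase reporter measured as 460/530 nm FRET emission ratio; % is set by controls: 0 for no effect and ±100 for the full control effect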); settings: ME-180 SIE beta-lactamase reporter, IL-6 stimulated, 5 h; at 7.69 µM (top of the series) unless noted
# In short: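 Screening format detects activators and inhibitors alike: ME-180 SIE-bla cells stimulated at 40 pM IL-6 for 5 hrs with compound, then dual-emission beta-lactamase read at 405 nm excitation.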
# [5] = molecular target: Glucocorticoid receptor (Homo sapiens) (UniProt P04150); test: GR-GFP Redistribution (AID 450;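 active = compounds whose dose series gives a full or clear partial fitted curve of increased nuclear translocation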; note: potency is the fitted concentration of half-maximal effect); settings: U2OS GR-GFP nuclear translocation, laser cytometry, 2 h
# Chain of Glucocorticoid receptor (Homo sapiens) (P04150 whole entry, looked up, the tested form may be a part): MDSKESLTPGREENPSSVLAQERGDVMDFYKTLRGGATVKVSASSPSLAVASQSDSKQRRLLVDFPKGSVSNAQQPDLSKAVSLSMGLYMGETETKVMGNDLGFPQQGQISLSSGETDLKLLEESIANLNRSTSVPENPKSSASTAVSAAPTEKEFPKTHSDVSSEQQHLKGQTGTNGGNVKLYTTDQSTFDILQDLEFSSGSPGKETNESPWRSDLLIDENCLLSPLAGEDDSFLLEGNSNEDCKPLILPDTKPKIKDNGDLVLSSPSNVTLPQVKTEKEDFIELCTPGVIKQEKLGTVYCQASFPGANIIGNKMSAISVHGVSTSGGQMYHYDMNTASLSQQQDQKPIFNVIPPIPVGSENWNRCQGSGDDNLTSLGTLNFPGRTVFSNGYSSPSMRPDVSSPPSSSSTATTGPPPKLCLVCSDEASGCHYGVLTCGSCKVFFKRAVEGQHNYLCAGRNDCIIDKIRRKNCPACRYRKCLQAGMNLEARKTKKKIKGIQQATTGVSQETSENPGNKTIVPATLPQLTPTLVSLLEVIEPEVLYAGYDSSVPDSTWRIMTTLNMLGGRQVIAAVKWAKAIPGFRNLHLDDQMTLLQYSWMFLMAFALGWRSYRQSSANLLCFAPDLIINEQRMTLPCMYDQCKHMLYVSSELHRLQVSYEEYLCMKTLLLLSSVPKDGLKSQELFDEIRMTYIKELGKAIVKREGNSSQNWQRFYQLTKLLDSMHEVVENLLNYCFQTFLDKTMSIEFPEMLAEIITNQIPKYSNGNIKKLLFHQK
# [6] = molecular target: Glucocorticoid receptor (Homo sapiens) (UniProt P04150); test: GR-EFC Redistribution (AID 451; calls by dose curve; note: potency is the fitted concentration of half-maximal effect); settings: CHO-K1 GR-EFC translocation, beta-gal luminescence, 2 h
# In short: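 CHO-K1 cells stably expressing nuclear-localized β-gal enzyme acceptor and GR fused C-terminally to the enzyme donor fragment; ligand-driven nuclear translocation restores β-gal by complementation. Compounds titrated up to 46 uM final, 2 h at 37 °C; luminescence read.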
# [7] = molecular target: Mitogen-activated protein kinase 10 (Mus musculus) (UniProt Q61831); test: JNK3 AlphaScreen Assay (AID 530; active = well fitted curve in either direction with a large enough effect, not every such curve was filed as active;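 note: kinase came from lysate of stimulated human HepG2 cells; signal reports phosphorylation of biotinylated GST-cJun 1-79 at Ser73 with 10 µM ATP; % is set by controls: 0 for no effect and ±100 for the full control effect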); settings: JNK3 lysate, c-Jun phosphorylation; series mostly up to 57.1 µM
# In short: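 JNK3 came from HepG2 lysates pre-activated with IL-1beta and TNF-alpha and phosphorylated biotinylated GST-cJun (1-79) at 10 uM ATP, pH 7.6, room temperature. Compounds were titrated. AlphaScreen signal used anti-phospho-cJun (Ser73) antibody.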
# [8] = molecular target: 3',5'-cyclic-AMP phosphodiesterase 4B (Homo sapiens) (UniProt Q07343); test: qHTS Assay for Inhibitors of PDE-IV (AID 607; active = well fitted activation curve with a large enough effect in the main read-out, with a control signal flat, not every such curve was filed as active; note: % of control where 0% means no effect); settings: HEK293 ACTOne CNG channel cells, membrane potential fluorescence; series mostly up to 22.9 µM
# Chain of 3',5'-cyclic-AMP phosphodiesterase 4B (Homo sapiens) (Q07343 whole entry, looked up): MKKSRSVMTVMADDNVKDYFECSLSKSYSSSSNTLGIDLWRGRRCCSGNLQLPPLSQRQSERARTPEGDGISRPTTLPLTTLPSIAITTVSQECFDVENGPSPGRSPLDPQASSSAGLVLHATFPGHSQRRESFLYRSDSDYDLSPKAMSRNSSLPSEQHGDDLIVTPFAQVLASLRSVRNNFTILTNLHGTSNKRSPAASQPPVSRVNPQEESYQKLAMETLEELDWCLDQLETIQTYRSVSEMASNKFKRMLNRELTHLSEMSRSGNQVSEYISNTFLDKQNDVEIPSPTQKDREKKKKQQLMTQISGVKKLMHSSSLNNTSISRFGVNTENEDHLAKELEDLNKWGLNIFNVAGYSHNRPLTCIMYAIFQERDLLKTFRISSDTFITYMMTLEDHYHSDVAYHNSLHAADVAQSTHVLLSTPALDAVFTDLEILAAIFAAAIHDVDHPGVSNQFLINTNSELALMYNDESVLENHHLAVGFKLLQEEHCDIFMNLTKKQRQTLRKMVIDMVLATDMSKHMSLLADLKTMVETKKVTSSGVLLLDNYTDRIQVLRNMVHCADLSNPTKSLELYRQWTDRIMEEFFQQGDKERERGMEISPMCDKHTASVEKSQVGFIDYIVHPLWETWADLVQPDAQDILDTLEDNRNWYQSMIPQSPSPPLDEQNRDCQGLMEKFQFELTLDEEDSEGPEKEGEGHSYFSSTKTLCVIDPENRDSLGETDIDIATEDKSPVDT
# In short: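 The readout is membrane depolarisation from a cAMP-sensing CNG channel, detected with a potential dye at ex 535/em 590. Cells were HEK293-derived (endogenous PDE-IV) at 1000 cells/well, titrated up to 22.9 uM final.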
# [9] = qHTS Assay for Lipid Storage Modulators (AID 1519; calls by dose curve); settings: Drosophila S3 cells, BODIPY lipid droplet/cell ratio, laser cytometry, cells loaded with oleic acid; for activity change, negative = inhibition: at 57.5 µM (top of the series)
# In short: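 Cells seeded at 5,000 per well were treated with compounds over a concentration series and loaded with oleic acid (400 uM, as added). Lipid droplet fluorescence (488 nm excitation, 500-530 nm channel) was read by laser-scanning cytometry and normalized to 20 uM Triacsin C.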
# [10] = molecular target: Dual specificity protein kinase CLK4 (Homo sapiens) (UniProt Q9HAZ1); test: qHTS Assay for Inhibitors of CDC-like Kinase 4 (Kinase-Glo Assay) (AID 1770); settings: recombinant Clk4, Kinase-Glo ATP depletion luminescence; series mostly up to 66.7 µM; note: % is set by controls: 0 for no effect and ±100 for the full control effect; nearly all actives have a fitted effect of over 65% in size
# Chain of Dual specificity protein kinase CLK4 (Homo sapiens) (Q9HAZ1 whole entry, looked up): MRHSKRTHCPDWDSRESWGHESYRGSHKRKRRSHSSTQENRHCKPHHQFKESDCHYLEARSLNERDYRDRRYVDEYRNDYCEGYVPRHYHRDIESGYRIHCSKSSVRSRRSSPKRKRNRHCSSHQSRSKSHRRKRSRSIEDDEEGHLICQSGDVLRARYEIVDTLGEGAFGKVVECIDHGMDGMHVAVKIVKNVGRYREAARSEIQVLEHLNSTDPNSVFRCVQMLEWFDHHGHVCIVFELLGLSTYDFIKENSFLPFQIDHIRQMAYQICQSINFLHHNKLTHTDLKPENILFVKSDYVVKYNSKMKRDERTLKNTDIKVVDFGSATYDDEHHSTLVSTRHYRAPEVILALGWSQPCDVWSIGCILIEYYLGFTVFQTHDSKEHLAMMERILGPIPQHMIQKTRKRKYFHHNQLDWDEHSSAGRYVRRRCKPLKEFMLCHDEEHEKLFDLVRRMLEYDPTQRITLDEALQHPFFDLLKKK
# In short: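 Substrate mix (RS peptide 100 uM, ATP 1 uM) dispensed, compound pinned in, then Clk4 added to 25 nM final. Incubated 4.5 h at RT; Kinase-Glo reagent added, luminescence read after 5 min.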
# [11] = molecular target: Dual specificity protein kinase CLK4 (Homo sapiens) (UniProt Q9HAZ1); test: qHTS Assay for Inhibitors of CDC-like Kinase 4 (ADP-Glo Assay) (AID 1771); settings: recombinant CLK4, ADP-Glo luminescence; series mostly up to 80 µM; note: % is set by controls: 0 for no effect and ±100 for the full control effect; nearly all actives have a fitted effect of over 70% in size
# In short: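 Kinase reaction: Clk4 at 25 nM, RS repeat peptide substrate at 100 uM, ATP at 1 uM, 1 hr, room temperature. Product ADP detected as luciferase signal via ADP-Glo.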
# [12] = molecular target: Dual specificity protein kinase CLK4 (Homo sapiens) (UniProt Q9HAZ1); test: qHTS Assay for Inhibitors of CDC-like Kinase 4 (ADP-FP Assay) (AID 1795); settings: Transcreener ADP fluorescence polarization; series mostly up to 50 µM;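 note: recombinant human CLK4 phosphorylating RS repeat peptide at 1 µM ATP; % is set by controls: 0 for no effect and ±100 for the full control effect; nearly all actives have a fitted effect of over 60% in size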
# In short: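 Clk4 6.25 nM; RS peptide 100 uM; ATP 1 uM; 25 mM Tris pH 7.5, 10 mM MgCl2; 1 h reaction. ADP detected via antibody/orange tracer FP displacement; TG003 positive control.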
# [13] = Primary qHTS for small molecule stabilizers of the endoplasmic reticulum resident proteome: Secreted ER Calcium Modulated Protein (SERCaMP) assay (AID 1508630); settings: SH-SY5Y GLuc-SERCaMP (Gaussia luciferase released on ER calcium loss) secretion, thapsigargin, luminescence; series mostly up to 38.4 µM; note: % is set by controls: 0 for no effect and ±100 for the full control effect
# In short: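 GLuc-SERCaMP-expressing SH-SY5Y cells, pretreated 16 h with compound, are challenged with thapsigargin to empty ER calcium stores; after 4 h, coelenterazine is added directly to the medium and luminescence is imaged.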
# [14] = molecular target: Ubiquitin carboxyl-terminal hydrolase 1 (Homo sapiens) (UniProt O94782); test: Inhibitors of USP1/UAF1: Pilot qHTS (AID 504865); settings: purified USP1/UAF1, Ub-rhodamine cleavage fluorescence; series mostly up to 54.9 µM;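 note: rhodamine fluorescence freed from ubiquitin-rhodamine substrate followed over time; top concentration of the series differs between compounds; % is set by controls: 0 for no effect and ±100 for the full control effect; nearly all actives have a fitted effect of over 35% in size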
# Chain of Ubiquitin carboxyl-terminal hydrolase 1 (Homo sapiens) (O94782 whole entry, looked up): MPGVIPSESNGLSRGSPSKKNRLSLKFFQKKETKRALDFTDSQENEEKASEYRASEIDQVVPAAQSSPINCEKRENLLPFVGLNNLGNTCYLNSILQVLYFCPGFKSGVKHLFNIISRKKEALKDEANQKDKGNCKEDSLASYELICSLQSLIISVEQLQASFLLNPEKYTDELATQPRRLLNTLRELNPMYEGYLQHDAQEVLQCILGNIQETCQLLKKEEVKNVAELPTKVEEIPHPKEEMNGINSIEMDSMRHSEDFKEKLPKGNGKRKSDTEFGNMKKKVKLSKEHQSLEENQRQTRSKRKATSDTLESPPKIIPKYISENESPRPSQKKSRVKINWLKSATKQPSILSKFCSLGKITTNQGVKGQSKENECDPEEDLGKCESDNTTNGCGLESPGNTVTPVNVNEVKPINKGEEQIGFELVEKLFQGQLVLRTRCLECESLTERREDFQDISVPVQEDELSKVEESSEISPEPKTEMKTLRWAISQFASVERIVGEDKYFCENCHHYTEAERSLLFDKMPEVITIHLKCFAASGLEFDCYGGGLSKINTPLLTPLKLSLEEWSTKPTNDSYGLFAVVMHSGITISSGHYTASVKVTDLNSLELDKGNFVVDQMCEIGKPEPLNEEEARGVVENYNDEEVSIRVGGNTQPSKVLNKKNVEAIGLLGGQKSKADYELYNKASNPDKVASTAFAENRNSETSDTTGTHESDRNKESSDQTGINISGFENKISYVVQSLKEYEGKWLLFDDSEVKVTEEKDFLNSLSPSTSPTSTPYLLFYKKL
# In short: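 In 50mM HEPES pH 7.8 containing 0.5mM EDTA, 1mM TCEP, 0.1 mg/ml BSA and 0.01% Tween-20, 1nM USP1/UAF1 is exposed to compound for 15 min, then Ub-Rho (150nM final) is added and fluorescence is read over time.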
# [15] = molecular target: Cytochrome P450 3A4 (Homo sapiens) (UniProt P08684); test: qHTS Assay for Activators of Cytochrome P450 3A4 (AID 885); settings: recombinant CYP3A4, Luciferin-PPXE luminescence, 60 min; series mostly up to 57.1 µM; note: nearly all actives have a fitted effect of over 65% in size
# Chain of Cytochrome P450 3A4 (Homo sapiens) (P08684 whole entry, looked up): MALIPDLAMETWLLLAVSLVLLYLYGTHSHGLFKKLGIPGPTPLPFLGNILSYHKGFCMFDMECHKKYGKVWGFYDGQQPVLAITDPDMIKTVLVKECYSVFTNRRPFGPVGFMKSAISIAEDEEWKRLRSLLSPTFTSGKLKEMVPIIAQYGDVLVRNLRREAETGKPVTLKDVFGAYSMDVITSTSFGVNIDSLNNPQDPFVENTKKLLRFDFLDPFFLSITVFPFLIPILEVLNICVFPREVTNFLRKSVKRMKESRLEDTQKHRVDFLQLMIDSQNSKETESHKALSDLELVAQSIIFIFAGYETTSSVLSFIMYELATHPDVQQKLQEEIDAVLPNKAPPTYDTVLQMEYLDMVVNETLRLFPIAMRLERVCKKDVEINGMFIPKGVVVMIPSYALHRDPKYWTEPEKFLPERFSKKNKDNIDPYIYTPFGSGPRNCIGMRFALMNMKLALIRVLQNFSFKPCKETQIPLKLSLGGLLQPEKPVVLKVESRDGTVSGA
# In short: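 Steps: enzyme/substrate mix dispensed; compound added, 10 min RT; NADPH regeneration solution added, 60 min RT; luciferin detection buffer stops reaction; 20 min later luminescence measured.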
# [16] = measured here: cell count channel max response
# [17] = measured here: lipid channel max response
SMILES,Potency [1],"activity change, negative = inhibition [2]","activity change, negative = inhibition [3]","activity, negative = inhibition [4]",Potency [5],Potency [6],outcome [7],Potency [8],"activity change, negative = inhibition [9]","max response [9, 16] [%]","max response [9, 17] [%]",Potency [10],Potency [11],Potency [12],Potency [13],Potency [14],Potency [15]
COCCn1c(=O)c(-c2ccc(Cl)cc2)nc2cnc(Oc3cccc(Cl)c3)nc21,> 11.4 µM (inactive),13.2% (inactive),-0.0987% (inactive),-8.1% (inactive),> 9.22 µM (inactive),> 46 µM (inactive),inactive,inactive,4.42% (inactive),19.3,25.5,inactive,inactive,inactive,inactive,–,–
COc1ccccc1-c1nccc(NC2CCNCC2)n1,> 11.4 µM (inactive),3.56% (inactive),5.88% (inactive),27.9% (inactive),> 46 µM (inactive),> 46 µM (inactive),inactive,inactive,2.87% (inactive),7.38,8.77,inactive,inactive,inactive,inactive,inactive,–
Cc1nc2cnc(N3CCOCC3)nc2n(Cc2ccc(F)cc2)c1=O,> 11.4 µM (inactive),-3.91% (inactive),-17.2% (inactive),4.04% (inactive),> 9.22 µM (inactive),–,inactive,–,2.61% (inactive),13.7,15.9,inactive,inactive,inactive,inactive,inactive,–
O=c1c(-c2cc(F)cc(F)c2)nc2cnc(N3CCOCC3)nc2n1Cc1cccs1,> 11.4 µM (inactive),6.66% (inactive),22.7% (inactive),6.69% (inactive),> 9.22 µM (inactive),> 46 µM (inactive),–,inactive,3.39% (inactive),18.1,23.4,inactive,inactive,inactive,inactive,inactive,–
COc1ccc(-c2nc3cnc(Nc4cccc(OC)c4)nc3n(C[C@H]3CCCO3)c2=O)cc1,> 11.4 µM (inactive),-24.6% (inactive),-19.9% (inactive),16.7% (inactive),> 9.22 µM (inactive),> 46 µM (inactive),inactive,inactive,-4.84% (inactive),-7.08,-12.2,inactive,inactive,inactive,inactive,inactive,inactive
COCCn1c(=O)c(C)nc2cnc(Oc3ccccc3)nc21,> 11.4 µM (inactive),-9.67% (inactive),–,-12.4% (inactive),> 9.22 µM (inactive),–,inactive,inactive,4.7% (inactive),23.5,27.5,inactive,inactive,inactive,inactive,–,inactive
